# mIDH1 inhibitor: blocks human mutant IDH1 R132H enzyme; O75874; Potency, µM (titrated, usually from 76.6 µM), for the others: top-dose activity change, negative = inhibition, hits mostly inhibitors; IDH1-R132H enzyme, NADPH consumption, diaphorase/resazurin fluorescence; AID 602179; actives 0.093% (n = 390,000); also: potency is read from the fitted curve at half-maximal effect; % is scaled to controls: 0 for no effect and ±100 for the full control effect; nearly all actives have a fitted effect of over 65% in size
#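 IDH1-R132H (0.5 ug/mL dispensed) in pH 7.5 Tris buffer was preincubated 30 min with compound, then given a substrate mix of 0.016 mM NADPH and 2 mM alpha-KG for 80 min at room temperature; remaining NADPH was read by diaphorase/resazurin fluorescence.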
# B2AR arrestin: agonists driving beta-arrestin recruitment to human beta2-adrenergic receptor; P07550; beta-arrestin recruitment to beta2AR, cell-based reporter; actives 0.02% (n = 330,000); Potency, µM (series often up to 46.1 µM), without a hit: top-dose activation, hits mostly activators; AID 492947;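 also: potency is read from the fitted curve at half-maximal effect; 0% = DMSO controls and full agonism = EC100 isoproterenol or metaproterenol; nearly all actives have a fitted effect of over 65% in size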
# a7 integrin act: activators of alpha7 integrin expression for muscular dystrophy | alpha7betagal myoblasts, beta-gal FDG fluorescence, 48 h | AID 624291 | actives 0.064% (n = 350,000) | Potency, µM (series often up to 38.3 µM), for inactives: at the top dose activation, actives largely listed as activators;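 also: potency is read from the fitted curve at half-maximal effect; 100% = response of the positive control SU9516; nearly all actives have a fitted effect of over 60% in size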
#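 Alpha7betagal+/- myoblasts (passage 13) were plated 16-24 hr, then exposed to compounds (1:260 dilution of DMSO stock) for 48 hours at 37C. After MPER lysis, β-galactosidase reporter activity was read as FDG fluorescence (ex 480/em 540) after 30 minutes.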
# DRD3 antagonist: antagonists of human D3 dopamine receptor; P35462; D3R cells, DiscoveRx beta-arrestin luminescence, antagonist mode; hits give low values; max response, negative = inhibition, %; actives 2.5% (n = 360,000); AID 652054; in the data active = max response below about -50%; inconclusive = no clear call, values can overlap the other calls; also: % is scaled to controls: 0 for no effect and ±100 for the full control effect
# Target sequence (P35462 whole entry, looked up): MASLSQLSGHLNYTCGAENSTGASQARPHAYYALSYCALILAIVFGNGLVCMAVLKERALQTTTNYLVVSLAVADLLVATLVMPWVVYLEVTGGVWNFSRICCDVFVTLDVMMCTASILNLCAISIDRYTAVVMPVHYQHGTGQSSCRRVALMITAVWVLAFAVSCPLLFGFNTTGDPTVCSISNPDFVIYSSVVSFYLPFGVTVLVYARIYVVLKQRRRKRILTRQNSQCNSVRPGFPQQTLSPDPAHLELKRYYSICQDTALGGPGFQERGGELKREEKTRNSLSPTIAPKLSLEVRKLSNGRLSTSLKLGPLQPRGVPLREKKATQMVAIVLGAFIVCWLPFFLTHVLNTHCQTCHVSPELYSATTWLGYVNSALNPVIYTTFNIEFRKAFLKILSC
#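 Cells expressing the human receptor were seeded at 1500 cells/well, incubated overnight at 37 degrees C in 5% CO2, then exposed to library compounds with dopamine controls for 90 minutes at 37 degrees C before luminescent detection.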
# DRD3 agonist: agonists of human D3 dopamine receptor; D3R DiscoveRx beta-arrestin cells, luminescence, 90 min; max activation, %; P35462; actives 0.58% (n = 410,000); in the data active = max activation above about 30%; also: 0% is about no effect
#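 Agonist mode: compounds and dopamine controls were applied to plated cells for 90 min at 37 degrees C after an overnight attachment at 1500 cells/well. Luminescent read-out followed 30 - 60 minutes at room temperature with DiscoveRx detection reagent.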
# * marks the source's active call; other numbers are inactive results; ? = inconclusive; . = no result shown. Rows were chosen to be rich in hits. Some 2.9% of all compounds tested hit in one or more screens of this group. Unless noted, calls follow the shape of the dose curve; as a rule, active = well fitted curve in the direction sought with a large enough effect; inconclusive = small, poorly fitted or top-dose-only effect, or another doubt; inactive = no such curve, though single readings can be large; an effect the other way counts as inactive or inconclusive.
SMILES,mIDH1 inhibitor,B2AR arrestin,a7 integrin act,DRD3 antagonist,DRD3 agonist
O=C(NCc1ccc(Cl)cc1)c1ccc2c(Cl)c3c(nc2c1)CCCC3,2%,.,.,.,-5
COc1cc(NCCCC(C)N)c2ncccc2c1 (configuration not stated),26%,0%,-49%,-54*,-10
O=C1CCN(CCc2ccccc2)CCN1[C@H](CSc1ccccc1)Cc1ccccc1,10%,0%,-23%,-22,-23
O=C(Nc1c(-c2ccccc2)[nH][nH]c1=O)c1ccc2ccccc2c1,.,.,.,2,1
CCCCNC(=O)Oc1cccc(N2CCCC2=O)c1,9%,0%,-13%,-69*,5
O=C(Nc1ccccc1)c1ccc[n+](Cc2ccc([N+](=O)[O-])cc2)c1,-1%,-1%,15%,-56*,-25
CC1CCCCN1CCCNC(=O)c1cc(Sc2cccc(Cl)c2)nc2ccccc12 (configuration not stated),-8%,.,.,.,-13
CCOC(=O)c1sc(N/N=C/c2cccc(C)c2)nc1C,6%,0%,-6%,7,-1
NS(=O)(=O)c1ccc(N=Nc2ccc(O)c3ncccc23)cc1,11%,0%,-38%,?,3
COc1cccc(-c2nc(N3CCCCC3)c3ccccc3n2)c1O,2%,.,-34%,40,11
Cc1ccc(-c2c3c(=O)n(C)c(=O)n(C)c3c3c(C(F)(F)F)nc4ccccc4n23)cc1,-13%,.,.,.,4
CSc1nc(NCc2ccccc2)c2c3c(sc2n1)CN(C)CC3,0%,0%,-14%,-76*,0
O=[N+]([O-])c1cc(C(F)(F)F)ccc1NC1CCN(Cc2ccccc2)CC1,0%,0%,-24%,-74*,-30
C=CCn1c(=S)[nH]c2cc(C(=O)NCCc3ccc(S(N)(=O)=O)cc3)ccc2c1=O,20%,0%,0%,0,1
CCOCCCN(C)C1CCN(C(=O)c2oc3ccccc3c2NC(=O)Cc2ccc(F)cc2)CC1,-12%,0%,-58%,-71*,-18
CC/C(=N\Nc1ccc([N+](=O)[O-])cc1[N+](=O)[O-])c1ccc(O)cc1,-3%,0%,-40%,-12,2
CCN(CC)C(=O)CN1CCN(Cc2ccc3c(c2)OCO3)CC1,2%,0%,-5%,-11,-6
COC(=O)c1[nH]c2ccccc2c1NC(=O)CCN1CCN(C2CCCCC2)CC1,.,0%,.,.,.
CCCCN(C)C(=O)C1CCN(C/C(C)=C/c2ccccc2)CC1,1%,0%,-23%,-65*,1
CC1CCCCC12NC(=O)N(CC(=O)OCc1ccccc1F)C2=O (configuration not stated),9%,0%,21%,-4,-10
O=C(NCc1ccc2c(c1)OCO2)C(=O)NCC1OCCN1S(=O)(=O)c1ccccc1 (configuration not stated),5%,.,4%,5,4
Clc1cccc(CN2CCC(Cc3ccccc3)CC2)c1,5%,-1%,-3%,-78*,-62
Cc1ccc(SCc2ccc(C(=O)N3CCCC3)cc2)cc1,3%,0%,-49%,9,3
CCOc1ccccc1CN1CCN(S(=O)(=O)CC)CC1,0%,0%,-10%,-51*,-5
CCOc1ccc(-n2c(=O)c3c(C)c(C)sc3n(CC(=O)N3CCC(C)CC3)c2=O)cc1,.,.,.,.,-3
SMILES,mIDH1 inhibitor,B2AR arrestin,a7 integrin act,DRD3 antagonist,DRD3 agonist
Cc1nn(C)c(C)c1NC(=O)COc1ccc(Cl)cc1Br,2%,-1%,-16%,11,3
O=[N+]([O-])c1ccc(N/N=C/C=C/c2ccco2)cc1,7%,.,1%,-57*,-20
CCCCCCC(=O)N(O)C1CC(=O)N(Cc2ccccc2)C1=O (configuration not stated),7%,0%,11%,-5,-1
CC(=O)N1CCc2cc(C(=O)CN3CCN(c4ccccn4)CC3)ccc21,-5%,0%,-12%,-4,68*
COC(=O)c1ccc(C(=O)OC)c(NC(=O)CSc2cccc[n+]2[O-])c1,11%,5µM*,?,?,-11
CCc1[nH]nc2c1C1(CCOC1C)C(C#N)=C(N)O2 (configuration not stated),14%,0%,?,-57*,-8
CCC(=O)Oc1ccc2c(c1)CC[C@@H]1[C@@H]2CC[C@]2(C)[C@@H](OC(=O)CC)CC[C@@H]12,.,.,.,.,6
COc1ccc(CN2C(=O)C(C)Nc3ncnc(N4CCN(c5ccccn5)CC4)c32)cc1 (configuration not stated),-11%,0%,-47%,-149*,-58
C/C=C(/C)C(=O)O[C@@H]1c2c(ccc3ccc(=O)oc23)OC(C)(C)[C@@H]1OC(=O)/C(C)=C\C,-2%,0%,-37%,3,47*
Cc1ccccc1N1CCN(Cc2c[nH]c3ccccc23)CC1,2%,0%,-44%,-86*,-26
Cc1cccc(-c2nc(CN3CCCC(C(=O)N4CCN(c5cc(Cl)ccc5C)CC4)C3)c(C)o2)c1 (configuration not stated),-1%,.,.,.,-12
O=C(C1=C[C@@H](c2ccccc2)C[C@@H](OCc2ccc(CO)cc2)O1)N1CCN(Cc2ccc3c(c2)OCO3)CC1,-2%,0%,-13%,?,-8
Cc1cc(C(=O)Nc2cccc(F)c2)c2c(C)nn(-c3cccc(Cl)c3C)c2n1,-14%,.,.,.,25
CCN(CC)c1ccc(C=Nc2ccccc2)c(O)c1,15%,0%,-5%,-54*,-3
Cc1cccc(CNC(=O)Cc2csc3ccccc23)c1,.,.,.,.,5
CCn1cc(/C=C(\NC(=O)c2ccccc2Cl)C(=O)NCCCn2ccnc2)c2ccccc21,3%,.,.,.,-6
O=C(Nc1cccc(CNCCc2c[nH]c3ccccc23)c1)c1ccccc1Cl,12%,-1%,-37%,-96*,-13
CCc1ccc(S(=O)(=O)N2c3ccc(C)cc3C3CN(C)CCC32)cc1 (configuration not stated),6%,0%,-38%,?,-20
COc1cccc(C(=O)NCCS(=O)(=O)NC2CCCC2)c1,4%,0%,0%,-74*,-9
COc1ccc2cc3cc(C(=O)NCCCN4CCc5ccccc5C4)sc3nc2c1,8%,-1%,-14%,-65*,-11
CCc1cccc(C)c1NC(=O)CSc1nnc(N)s1,-2%,.,.,.,4
CCC(C)NC(=O)c1sc2nc(C)c(C(=O)Nc3ccc(C)cc3C)c(-c3ccc(NC(C)=O)cc3)c2c1N (configuration not stated),31%,.,.,.,6
c1ccc(Oc2cccc(CN3CCCCC3)c2)cc1,5%,0%,13%,-29,-23
COc1cc(OC)c(NC(=O)c2noc3c2CSc2ccccc2-3)cc1Cl,8%,.,.,.,34*
O=C(c1ccc(Cl)cc1)N1CCN(CCOc2ccccc2)CC1,3%,0%,11%,-5,84*
